Results filed as inconclusive are left out. Calls of active or inactive are those of the source. Calls follow the shape of the dose curve; as a rule, active = well fitted curve in the direction sought with a large enough effect; inconclusive = small, poorly fitted or top-dose-only effect, or another doubt; inactive = no such curve, though single readings can be large; an effect the other way counts as inactive or inconclusive. Where a SMILES comes first, the peptide text is derived from it.
Tests used:
CRL-7250 = normal cell line; test: Cytotoxic Profiling of Annotated Libraries Using Quantitative High-Throughput Screening (AID 1296008); settings: Five cell lines viability, CellTiter-Glo ATP luminescence, 48-72 h; max response: hits give low values; also: nearly all actives have a fitted effect of over 60% in size; as to max response: % is scaled to controls: 0 for no effect and ±100 for the full control effect
Procedure, shortened: (§1)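 Cells exposed to compounds for 48 or 72 hr at 37 degrees Celsius. Viability read as ATP-coupled luminescence with CellTiter-Glo after 10 min at room temperature.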

HEK293 = test: as above; settings: Five cell lines viability, CellTiter-Glo ATP luminescence, 48-72 h; max response: hits give low values
Procedure, shortened: as §1

HaCat = test: as above; settings: Five cell lines viability, CellTiter-Glo ATP luminescence, 48-72 h; max response: hits give low values
Procedure, shortened: as §1

KB-3-1 = test: as above; settings: Five cell lines viability, CellTiter-Glo ATP luminescence, 48-72 h; max response: hits give low values
Procedure, shortened: as §1

NIH3T3 [1] = test: as above; settings: Five cell lines viability, CellTiter-Glo ATP luminescence, 48-72 h; max response: hits give low values
Procedure, shortened: as §1

NIH3T3 [2] = test: qHTS assay to identify novel small-molecules to repurpose for Merkel cell carcinoma treatment (AID 1296009); settings: MCC and control cell lines, CellTiter-Glo viability, 72 h; at 44.8 µM (top of the series) unless noted; also: nearly all actives have a fitted effect of over 60% in size
Procedure, shortened: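 CellTiter-Glo luminescence after 72 hr compound exposure at 37 degree celsius gave cell viability. Libraries NPC and MIPE were run as 8- and 11-point dose responses; RLUs normalized to DMSO (negative) and no-cell (cytotoxicity) controls.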

C33A = test: Primary qHTS to identify gynecologic anti-cancer compounds using libraries of approved drugs and bioactive compounds (AID 1345084); settings: Gynecologic cancer cell panel viability, ATPlite luminescence, 48 h; series mostly up to 57.5 µM; also: % is scaled to controls: 0 for no effect and ±100 for the full control effect; nearly all actives have a fitted effect of over 55% in size
Procedure, shortened: (§2)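 Measured: luminescence after ATPlite addition (15 min, RT). Exposure: 48 h, 37 C, 5% CO2.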

CAOV3 = test: as above; settings: Gynecologic cancer cell panel viability, ATPlite luminescence, 48 h; series mostly up to 57.5 µM
Procedure, shortened: as §2

CASKI = test: as above; settings: Gynecologic cancer cell panel viability, ATPlite luminescence, 48 h; series mostly up to 57.5 µM
Procedure, shortened: as §2

Es-2 = test: as above; settings: Gynecologic cancer cell panel viability, ATPlite luminescence, 48 h; series mostly up to 57.5 µM
Procedure, shortened: as §2

HeLa = test: as above; settings: Gynecologic cancer cell panel viability, ATPlite luminescence, 48 h; series mostly up to 57.5 µM
Procedure, shortened: as §2

Hek293T = test: as above; settings: Gynecologic cancer cell panel viability, ATPlite luminescence, 48 h, control line for the selectivity index; series mostly up to 57.5 µM
Procedure, shortened: as §2

JEG-3 = test: as above; settings: Gynecologic cancer cell panel viability, ATPlite luminescence, 48 h; series mostly up to 57.5 µM
Procedure, shortened: as §2

COC(=O)C1=COC(OC2OC(CO)C(O)C(O)C2O)C2C(C)CC(=O)C12O (stereo not drawn)
inactive: outcome (CRL-7250) | max response (HEK293) 2.83% | max response (HaCat) -24.6% | outcome (KB-3-1) | outcome (NIH3T3 [1]) | outcome (NIH3T3 [2]) inactive [at 17.4 µM] | Potency (C33A) | Potency (CAOV3) | outcome (CASKI) | Potency (Es-2) | Potency (HeLa) | Potency (Hek293T) | Potency (JEG-3)

COc1cc(/C=C/C(=O)O[C@H]2[C@H](O)[C@@H](CO)O[C@@]2(CO)O[C@H]2O[C@H](CO)[C@@H](O)[C@H](O)[C@H]2O)cc(OC)c1O
inactive: outcome (CRL-7250) | max response (HEK293) -9.27% | max response (HaCat) -10.1% | max response (KB-3-1) 3.15% | outcome (NIH3T3 [1]) | outcome (NIH3T3 [2]) inactive [at 17.4 µM] | Potency (C33A) | Potency (CAOV3) | outcome (CASKI) | Potency (Es-2) | Potency (HeLa) | Potency (Hek293T) | Potency (JEG-3)

CC(C)C(NC(=O)c1ccc(O)cc1)C(=O)N1CCCC1C(=O)Nc1c(O)cccc1C(=O)O (stereo not drawn)
inactive: max response (CRL-7250) -0.89% | max response (HEK293) -9.61% | max response (HaCat) -4.47% | max response (KB-3-1) 5.36% | outcome (NIH3T3 [1]) | outcome (NIH3T3 [2]) inactive [at 17.4 µM] | Potency (C33A) | Potency (CAOV3) | outcome (CASKI) | Potency (Es-2) | Potency (HeLa) | Potency (Hek293T) | Potency (JEG-3)

CC1=CC(=O)CC(C)(C)C1/C=C/C(C)OC1OC(COC2OCC(O)C(O)C2O)C(O)C(O)C1O (stereo not drawn)
inactive: max response (CRL-7250) 0.665% | max response (HEK293) -4.28% | max response (HaCat) -0.25% | max response (KB-3-1) 9.19% | outcome (NIH3T3 [1]) | outcome (NIH3T3 [2]) inactive [at 17.4 µM] | Potency (C33A) | Potency (CAOV3) | outcome (CASKI) | Potency (Es-2) | Potency (HeLa) | Potency (Hek293T) | Potency (JEG-3)

C=CC(C)(O)CC/C=C(\C)C(=O)O[C@@H]1[C@@H](O)[C@H](OC(C)(C=C)CC/C=C(\C)C(=O)O)O[C@H](CO)[C@H]1OC(=O)/C(C)=C/CCC(C)(O)C=C (stereo partly drawn)
inactive: outcome (CRL-7250) | max response (HEK293) -0.372% | max response (HaCat) -21.2% | outcome (KB-3-1) | outcome (NIH3T3 [1]) | outcome (NIH3T3 [2]) inactive [at 17.4 µM] | Potency (C33A) | Potency (CAOV3) | outcome (CASKI) | Potency (Es-2) | Potency (HeLa) | Potency (Hek293T) | Potency (JEG-3)

C=C1CCC2(OC1)OC1CC3C4CC=C5CC(O)CC(O[C@@H]6OC[C@H](OC(=O)C(O)C(C)CC)[C@H](O)[C@H]6O[C@@H]6O[C@@H](C)[C@H](O)[C@@H](O)[C@H]6O)C5(C)C4CCC3(C)C1C2C (stereo partly drawn)
inactive: max response (CRL-7250) -2.78% | max response (HEK293) -1.63% | max response (HaCat) -7.88% | outcome (KB-3-1) | outcome (NIH3T3 [1]) | outcome (NIH3T3 [2]) inactive [at 9.27 µM] | activity change, negative = cytotoxicity (C33A) 4.8% [at 11.6 µM] | activity change, negative = cytotoxicity (CAOV3) 21.8% [at 11.6 µM] | activity change, negative = cytotoxicity (CASKI) 19.8% [at 11.6 µM] | activity change, negative = cytotoxicity (Es-2) -3.44% [at 11.6 µM] | activity change, negative = cytotoxicity (HeLa) 13.3% [at 11.6 µM] | activity change, negative = cytotoxicity (Hek293T) 16.6% [at 11.6 µM] | activity change, negative = cytotoxicity (JEG-3) 16.8% [at 11.6 µM]

O=C(O)C(Cc1ccccc1)NC(=O)C1CCCN1 (stereo not drawn) (H-Pro-Phe-OH; configuration not given here)
inactive: max response (CRL-7250) -5.01% | max response (HEK293) 0.403% | max response (HaCat) -6.92% | outcome (KB-3-1) | outcome (NIH3T3 [1]) | outcome (NIH3T3 [2]) | Potency (C33A) | Potency (CAOV3) | outcome (CASKI) | Potency (Es-2) | Potency (HeLa) | Potency (Hek293T) | Potency (JEG-3)

O=C(O)[C@H](Cc1ccccc1)Oc1ccc(-c2ccccc2)cc1
inactive: max response (CRL-7250) -13.4% | max response (HEK293) 4.06% | max response (HaCat) -11.4% | outcome (KB-3-1) | outcome (NIH3T3 [1]) | outcome (NIH3T3 [2]) | Potency (C33A) | Potency (CAOV3) | outcome (CASKI) | Potency (Es-2) | Potency (HeLa) | Potency (Hek293T) | Potency (JEG-3)

C[C@@H]1O[C@@H](O[C@H]2[C@H](OC(=O)[C@]34CCC(C)(C)C[C@H]3C3=CCC5[C@@]6(C)C[C@@H](O)[C@@H](O[C@@H]7O[C@H](CO)[C@@H](O)[C@H](O)[C@H]7O)[C@@](C)(CO)C6[C@H](O)C[C@@]5(C)[C@]3(C)CC4)OC[C@H](O)[C@@H]2O)[C@H](O)[C@H](O[C@@H]2OC[C@](O)(CO)[C@H]2O)[C@H]1O[C@@H]1OC[C@@H](O)[C@H](O[C@H]2O[C@H](C)[C@@H](O)[C@H](O)[C@@H]2O)[C@H]1O (stereo partly drawn)
inactive: outcome (CRL-7250) | max response (HEK293) 4.64% | max response (HaCat) 2.54% | outcome (KB-3-1) | outcome (NIH3T3 [1]) | outcome (NIH3T3 [2]) inactive [at 9.27 µM] | activity change, negative = cytotoxicity (C33A) 7.61% [at 6.55 µM] | activity change, negative = cytotoxicity (CAOV3) 0.345% [at 6.55 µM] | activity change, negative = cytotoxicity (CASKI) 0.644% [at 6.55 µM] | activity change, negative = cytotoxicity (Es-2) -2.14% [at 6.55 µM] | activity change, negative = cytotoxicity (HeLa) 14.1% [at 6.55 µM] | activity change, negative = cytotoxicity (Hek293T) 4.59% [at 6.55 µM] | activity change, negative = cytotoxicity (JEG-3) 14.8% [at 6.55 µM]

CCOc1ncc(S(=O)(=O)N2CCN(CC)CC2)cc1-c1nc2c(CC)n(CCOC)nc2c(=O)[nH]1
inactive: outcome (CRL-7250) | max response (HEK293) -6.31% | max response (HaCat) 2.49% | outcome (KB-3-1) | outcome (NIH3T3 [1]) | outcome (NIH3T3 [2]) | Potency (C33A) | Potency (CAOV3) | outcome (CASKI) | Potency (Es-2) | Potency (HeLa) | Potency (Hek293T) | Potency (JEG-3)

Cc1ccc2[nH]c(=O)c(C3=NN(C(=O)CCC(=O)O)C(c4ccc(Br)cc4)C3)c(-c3ccccc3)c2c1 (stereo not drawn)
inactive: max response (CRL-7250) 0.735% | max response (HEK293) 1.24% | max response (HaCat) -0.37% | max response (KB-3-1) 4.72% | outcome (NIH3T3 [1]) | outcome (NIH3T3 [2]) | Potency (C33A) | Potency (CAOV3) | outcome (CASKI) | Potency (Es-2) | Potency (HeLa) | Potency (Hek293T) | Potency (JEG-3)

COC(=O)c1ccc(OC)cc1O[C@@H]1O[C@H](CO[C@@H]2OC[C@@H](O)[C@H](O)[C@H]2O)[C@@H](O)[C@H](O)[C@H]1O
inactive: max response (CRL-7250) -0.542% | max response (HEK293) -1.51% | max response (HaCat) -6.53% | outcome (KB-3-1) | outcome (NIH3T3 [1]) | outcome (NIH3T3 [2]) inactive [at 17.4 µM] | Potency (C33A) | Potency (CAOV3) | outcome (CASKI) | Potency (Es-2) | Potency (HeLa) | Potency (Hek293T) | Potency (JEG-3)

CC1(CO)CCCC2(C)C3COC(=O)C3=CC(O)C12 (stereo not drawn)
inactive: max response (CRL-7250) 1.03% | max response (HEK293) -8.01% | max response (HaCat) -5.37% | outcome (KB-3-1) | outcome (NIH3T3 [1]) | outcome (NIH3T3 [2]) | Potency (C33A) | Potency (CAOV3) | outcome (CASKI) | Potency (Es-2) | Potency (HeLa) | Potency (Hek293T) | Potency (JEG-3)

CCCN(CCN1CCN(c2ccccc2OC)CC1)C1CCc2ncsc2C1 (stereo not drawn)
inactive: max response (CRL-7250) -14.3% | max response (HEK293) 0.117% | max response (HaCat) -2.7% | outcome (KB-3-1) | outcome (NIH3T3 [1]) | outcome (NIH3T3 [2]) | Potency (C33A) | Potency (CAOV3) | outcome (CASKI) | Potency (Es-2) | Potency (HeLa) | Potency (Hek293T) | Potency (JEG-3)

CC(C)CC[C@@H](O)[C@](C)(O)[C@H]1CC[C@@]2(O)C3=CC(=O)[C@@H]4C[C@@H](O)[C@@H](O)C[C@]4(C)[C@H]3CC[C@]12C
inactive: max response (CRL-7250) -1.43% | max response (HEK293) 3.83% | max response (HaCat) 4.07% | outcome (KB-3-1) | outcome (NIH3T3 [1]) | outcome (NIH3T3 [2]) | Potency (C33A) | Potency (CAOV3) | outcome (CASKI) | Potency (Es-2) | Potency (HeLa) | Potency (Hek293T) | Potency (JEG-3)

C[C@@H]1C[C@@H](O)[C@@]23CO[C@]2(CO)CCC[C@@H]3[C@@]12C[C@@H](c1ccoc1)OC2=O
inactive: max response (CRL-7250) -8.12% | max response (HEK293) 2.85% | max response (HaCat) -3.9% | max response (KB-3-1) 7.05% | outcome (NIH3T3 [1]) | outcome (NIH3T3 [2]) | Potency (C33A) | Potency (CAOV3) | outcome (CASKI) | Potency (Es-2) | Potency (HeLa) | Potency (Hek293T) | Potency (JEG-3)

— PubChem BioAssay (NCATS)
